Publication PMC12136788
Positions count from the first letter of the chain named. In all, about 5,800 sequences were measured (“enrichment r”: median about 0.54, highest 2% from about 16 on). The sample holds the highest values, similar sequences and a random draw of the others, so the mix is not that of the screen.

B1: chr11:118750849:118750950:-|3pUTR|ENSG00000110367|msi1|total|mutant (ssRNA)
RNA: GGGAGUUCUACAGUCCGACGAUCAUUCCCGAAAGUACUUUGGCCUCGUGCUGCCGAGAGCAGAUUUCUAUGGUACCCUGUGUCCGUAAAGGGGCCCAGAAAUCUGGGAUGUACUGUUUGCUGCCACACUGUCUCAUCCCGUACCAACAGAGGAUUGAGCAUCA
B2: chr10:32033860:32033975:-|CDS|ENSG00000170759|unk|FALSE|unique (ssRNA)
RNA: GGGAGUUCUACAGUCCGACGAUCCACAGUGGAUAAAGAUAUUACUCUUACCAAUGAUAAACCAGCAACCGCAAUUGGAGUUAUAGGAAAUUUUACUGAUGCUGAAAGAAGAAAGUGUGAAGAAGAAAUUGCUAAAUUAUACAACAACAGAGGAUUGAGCAUCA
B3: chr2:205797254:205797461:+|3pUTR|ENSG00000118257|msi1|FALSE|unique (ssRNA)
RNA: GGGAGUUCUACAGUCCGACGAUCUCACCCUCCCAUGAUGCGCAGUGUUCAGAAAGCUGGUAAGUCCUAGGGAUUUCCAGAAGUAGCCUGCAGAAGAAGGUAAGUUUGAAAGCCACUCCAGGGGUCCUGAUGCUGUCAUGCUCACAACAGAGGAUUGAGCAUCA
B4: ENSG00000107863:be:win_2651|CDS|ENSG00000107863|bound_else_gene|NA|bound_elsewhere_windowed (ssRNA)
RNA: GGGAGUUCUACAGUCCGACGAUCAGGGUCUGGAUGAUUACAGAGAAGAUGCAAAAUUGUCCUUUAAGCACGUAUCUAGUCUGAAGGGAAUCAAGAUCGCAGACAGCCAAAAGUCAUCAGAAGACUCUGGGUCCAGAAAAGAUUCAACAGAGGAUUGAGCAUCA
B5: chr10:74136666:74136778:-|CDS|ENSG00000185009|unk|FALSE|unique (ssRNA)
RNA: GGGAGUUCUACAGUCCGACGAUCUUCAGAGGCUGCAAUUAAGGAUAAUGUGGUCAUAGUAUAUGAACUCUUAGAAGAAAUGUUAGACAAUGGAUUUCCACUGGCUACCGAAUCUAACAUUUUGAAAGAAUUGAUUAAACCACCCAACAGAGGAUUGAGCAUCA
B6: chr1:94529602:94529703:-|3pUTR|ENSG00000117525|msi1|total|mutant (ssRNA)
RNA: GGGAGUUCUACAGUCCGACGAUCUGGAAGGAAAUUGGGUGCAUUUCCCGGACUUUUCUAACAUAUGUCUAUAAUACCGUGUUCCGGUUCUUUUUUUUUUCAGGAAUACAUUUGGAAAUUCAAAACAAUUGGCAAACUUUGUAUCAACAGAGGAUUGAGCAUCA
B7: chr5:43295829:43295944:-|CDS|ENSG00000112972|unk|FALSE|unique (ssRNA)
RNA: GGGAGUUCUACAGUCCGACGAUCAAUAUCCUAGCUUUAUUCUAAAGUCAAACUUUAAAAUUUCAUGGCUUAUAUGAAUUUCAUAGUUUCCUUGGACUUCUCUUUCAGAGGGAAAUGAUAAAGAUUUUACCUUGAAUGAUUUUGCAACAGAGGAUUGAGCAUCA
B8: chr3:125228010:125228111:-|3pUTR|ENSG00000163848|msi1|total|mutant (ssRNA)
RNA: GGGAGUUCUACAGUCCGACGAUCAGUUCUCUUCAUAUUUCAUAACUACAUUUCAAUAAUUCUAAACUUUCUACAUUGAUUUUCCGAUACUUAUUUUUCAAGCUUGGUUUCUCAGCUGAUCAGAUGAAUUUAUUCAACUUCAAUCAACAGAGGAUUGAGCAUCA
B9: chr12:64147824:64147925:+|3pUTR|ENSG00000196935|unk|FALSE|unique (ssRNA)
RNA: GGGAGUUCUACAGUCCGACGAUCCAUCUCUGUGGUGUCUUUGUUCCUUUCCUUUCAUUCAUCACUACUUUCUCCUUGACAGCUAGCUUGCAUUAAAUAAUGUGAAACUUUUACCUUUAAAAUAUUUUUUUAUCUCACUUUCAUCAACAGAGGAUUGAGCAUCA
B10: ENSG00000100485:stop:overlap|stop_codon|ENSG00000100485|stop_codon|NA|stop_codon (ssRNA)
RNA: GGGAGUUCUACAGUCCGACGAUCAUAUAUAUACACAUAUAUAUACACACACACACACAUUUUAUGUGUCAGUUUUCAAUAUAUAGUUAACACAAAAGCUCUCAGCUUUUAAUUCAAAUAUAGGGAAUAUUUUUAACUUCACAGCAACAGAGGAUUGAGCAUCA
B11: chr3:125228010:125228111:-|3pUTR|ENSG00000163848|msi1|FALSE|unique (ssRNA)
RNA: B8 RNA with C83U, C84A
B12: chr1:93888438:93888539:-|3pUTR|ENSG00000023909|msi1|FALSE|unique (ssRNA)
RNA: GGGAGUUCUACAGUCCGACGAUCAGAUAUUUUUCCUGUCAUUGAUGAGAUAUAUCAGAGUAACUGGAGUAGCUGGGAUUUACUAGUAGUGUAAAUAAAAUUCACUCUUCAAUACAUGAAUGGAAACUUAAAUUUUUUUUUAUGCAACAGAGGAUUGAGCAUCA
B13: chr12:49764829:49764866:+|3pUTR|ENSG00000139644|msi1_unk|FALSE|overlapping (ssRNA)
RNA: GGGAGUUCUACAGUCCGACGAUCACUUUUAAAGAAAAUACCUAACAGAUUUUUAAUAUAGUUAUCUCUACCACUUUCUUUUCUAGUUUCUUGAUUUUCAGCUCAGGCUGCAUUCUAACUCAUACUGUGAAGACAAAGGUGUUUCAACAGAGGAUUGAGCAUCA
B14: chr1:93888438:93888539:-|3pUTR|ENSG00000023909|msi1|total|mutant (ssRNA)
RNA: B12 RNA with U69C, A70C, U83C, A84C, U86C, A87C
B15: chr11:58422334:58423261:-|CDS|ENSG00000172365|control|control|control (ssRNA)
RNA: GGGAGUUCUACAGUCCGACGAUCACACACUAGUGAGGUGAUUCUGGUUUUUAUGUCAAGCUUUAAUAUCUUUUUUGUUCUUCUAGUUAUCUUUAUCUCCUACUUGUUCAUAUUCAUCACCAUCUUGAAGAUGCAUUCAGCUAACAACAGAGGAUUGAGCAUCA
B16: chr1:162785649:162785750:+|3pUTR|ENSG00000162733|unk|FALSE|unique (ssRNA)
RNA: GGGAGUUCUACAGUCCGACGAUCUGAAUGUUGUUUUUUUGAAUGAACAUAAGAUAGAAACAAAAACUUCUCAUCCAGUUAACUAGAGUGAAUGUAGGGAGAAUUGUUUUGCUUGUAACAUGGAGAGUUUAUUUUCAAGUGAGGCAACAGAGGAUUGAGCAUCA
B17: chr15:77046258:77046342:-|3pUTR|ENSG00000140391|msi1_unk|FALSE|overlapping (ssRNA)
RNA: GGGAGUUCUACAGUCCGACGAUCAAAAAUAUUUACUGUAGUCCAAUAAGAUAGCAGCUGUACAAAAUGACUAAAAUAGAUUGUAGGAUCAUAUGGCGUAUAUCUUGGUUCAUCUUCAAAAUCAGAGACUGAGCUUUGAAACUACAACAGAGGAUUGAGCAUCA
B18: chr2:128192346:128192447:+|3pUTR|ENSG00000136731|msi1|FALSE|unique (ssRNA)
RNA: GGGAGUUCUACAGUCCGACGAUCAGAAAAUGAUGUUACCACUAAAAUAUUUUCUCCAAGAAGGCAUACUGUAACAGAAAAGAUAGGUAAGAUAUUUUUUUCCCAAGAAGUAAGAAUUGAUUGUGCUGAAUGUUCAAACUCUGGCAACAGAGGAUUGAGCAUCA
B19: chr16:3727831:3727932:-|CDS|ENSG00000005339|unk|FALSE|bound_elsewhere (ssRNA)
RNA: GGGAGUUCUACAGUCCGACGAUCCGUCUCACCCCAGACUGGUUCCCCCCACCCCGGACUCGCAGUCACCAUGGCCAGCUCCAUAGAUCAGGGACACUUGGGGAACCCCGAACAGAGUGCAAUGCUCCCCCAGCUGAACACCCCCAACAGAGGAUUGAGCAUCA
B20: chr16:30193532:30193793:-|CDS|ENSG00000169627|control|control|control (ssRNA)
RNA: GGGAGUUCUACAGUCCGACGAUCGCCUUAGUAAGGGCGGAAGUGAGUUUUCCAGCGGAAGUGGCUCCUGUAAGGCAGCAAGGUAGCGUGGCCGGCGCCCGAGCUGGGGUUGUGUCCCUGCUGGGCUGCCGUUCCAGCUGGACUCAACAGAGGAUUGAGCAUCA
B21: chrX:101412715:101412817:+|CDS|ENSG00000126945|unk|FALSE|unique (ssRNA)
RNA: GGGAGUUCUACAGUCCGACGAUCGGGUAUGGAGGCUAUGAUGACUAUGGUGGCUAUAAUGAUGGAUAUGGCUUUGGGUCUGAUAGAUUUGGAAGAGACCUCAAUUACUGUUUUUCAGGAAUGUCUGAUCAUAGAUACGGAGAUCAACAGAGGAUUGAGCAUCA
B22: chr11:28036422:28036524:-|CDS|ENSG00000121621|unk|FALSE|unique (ssRNA)
RNA: GGGAGUUCUACAGUCCGACGAUCCAGCUCAAUGAUUCUCUUAGCAAAGAACUUCAGCCUAUUGUAUAUACACCAGAAGACUGUAGAAAAGCUUUUCAAAAUCCGUCUACAGUAACCUUAAUGAAACCAUCAUCAUUUACUACACAACAGAGGAUUGAGCAUCA

These binders were tested against MSI1 full-length (mouse, UniProt Q61474 1-362) (assay: nsRBNS (natural sequence RNA bind-n-seq); RBNS binding buffer (assumed for nsRBNS): 25 mM Tris pH 7.5, 150 mM KCl, 3 mM MgCl2, 0.01% Triton X-100, 500 ug/ml BSA, 20 U/ml SUPERase-In, 4 C; UNK is unkempt and MSI1 is Musashi-1; names of the RNAs are library labels; protein concentration not given here; high values mean tight binding).
MSI1 full-length, sequence (Q61474 whole entry): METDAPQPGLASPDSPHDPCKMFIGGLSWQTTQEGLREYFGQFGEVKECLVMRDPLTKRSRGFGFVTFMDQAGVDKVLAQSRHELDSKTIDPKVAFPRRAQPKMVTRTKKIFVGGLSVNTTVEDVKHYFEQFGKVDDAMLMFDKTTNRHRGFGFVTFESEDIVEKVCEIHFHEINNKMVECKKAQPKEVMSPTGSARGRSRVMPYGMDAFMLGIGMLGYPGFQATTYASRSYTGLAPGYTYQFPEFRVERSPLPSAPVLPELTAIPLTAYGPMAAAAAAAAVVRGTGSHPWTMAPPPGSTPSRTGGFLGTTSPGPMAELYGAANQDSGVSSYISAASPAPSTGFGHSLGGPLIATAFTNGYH

| Binder | binding signal |
| --- | --- |
| B1 | 0.539 enrichment R |
| B2 | 1.59 enrichment R |
| B3 | 0.607 enrichment R |
| B4 | 0.365 enrichment R |
| B5 | 0.651 enrichment R |
| B6 | 0.407 enrichment R |
| B7 | 0.654 enrichment R |
| B8 | 18.6 enrichment R |
| B9 | 7.22 enrichment R |
| B10 | 2.06 enrichment R |
| B11 | 5.53 enrichment R |
| B12 | 28.4 enrichment R |
| B13 | 3.05 enrichment R |
| B14 | 0.484 enrichment R |
| B15 | 23.6 enrichment R |
| B16 | 2.65 enrichment R |
| B17 | 9.31 enrichment R |
| B18 | 0.593 enrichment R |
| B19 | 0.562 enrichment R |
| B20 | 0.62 enrichment R |
| B21 | 0.771 enrichment R |
| B22 | 0.992 enrichment R |
